Assay results taken from ChEMBL document CHEMBL1157539, “Thousands of chemical starting points for antimalarial lead identification” (Nature, 2010).

test system: Plasmodium falciparum; test: GSK_TCMDC: Inhibition of Plasmodium falciparum Dd2 in whole red blood cells, using parasite LDH activity as an index of growth. Test compounds present at 2uM; assay type: functional

SMILES	Inhibition
NCCCNc1nc(Nc2ccc(C(F)(F)F)cc2F)c2c(=O)[nH]ccc2n1.O=C(O)C(F)(F)F	15%
COc1cccc(C(=O)NC(C=Cc2ccccc2)c2cc(Cl)c3cccnc3c2O)c1 (stereo not given)	58%
COc1ccc2nccc([C@@H](O)CN3CCC(NCc4cc5cc(C)ccc5s4)CC3)c2c1.O=C(O)C(=O)O	74%
CN1CCC(C(=O)N(Cc2ccc(-c3ccc(CNCCc4ccc(S(C)(=O)=O)cc4)cn3)cc2)Cc2cccc(F)c2)CC1.O=C(O)C(F)(F)F	90%

test system: HepG2; test: GSK_TCMDC: Percent inhibition of human HepG2 cell line. Test compounds present at 10uM.; assay type: functional

SMILES	Inhibition
COc1ccc(NC(=O)[C@H](CC(C)C)Nc2cc(C)nc(NCc3ccccc3C)n2)cc1.O=C(O)C(F)(F)F	12%
COc1ccccc1C(C)NCC(=O)Nc1cccc(C(=O)Nc2cccc(C(F)(F)F)c2)c1 (stereo not given)	34%
CN1CCOc2ccc(Nc3nnc(-c4cccc(-c5cccnc5)c4)o3)cc2C1	0%
Cc1cc2c(NC(=O)NC3CCN(Cc4ccc(Cl)c(Cl)c4)CC3)cccc2cn1.Cl	11%
O=C(N1CCN(c2ccc(C(F)(F)F)cc2[N+](=O)[O-])CC1)C(Cl)(Cl)Cl	29%
COc1ccc(OC)c2c1CC1NCC2c2c(OC)ccc(OC)c21.Cl (stereo not given)	2%
CCN(CC)/C(=N/C(=N)Nc1ccc(Cl)cc1)NCCCCCCCCN/C(=N\C(=N)Nc1ccc(Cl)cc1)N(CC)CC	10%
Cc1ccccc1CN1CCCN(Cc2ccc(C(=O)Nc3ccc(C(C)(C)C)cc3)cc2)CC1.O=C(O)C(F)(F)F	52%
O=C(Nc1ccc(-c2csc3nccn23)cc1)c1ccc(Cl)cc1	54%
Cc1ccc(NC(=O)c2cc(Br)cc(N3CCC(N(C)C)CC3)c2)cc1F.O=C(O)C(F)(F)F	23%
COc1cc(Nc2nc(N)c3cc(OC)c(OC)cc3n2)cc(OC)c1.Cl	7%
Cc1cccc2nc(-c3ccc(-c4ccc(CN5CC(C)OC(C)C5)cc4)cc3)[nH]c12.O=C(O)C(F)(F)F (stereo not given)	37%
O=C(NCc1ccc(Cl)cc1)c1ccc(CN2CCCN(CC3CCCCC3)CC2)cc1.O=C(O)C(F)(F)F	18%
CCCNC(=O)c1cncc(-c2ccc(CNCCCc3ccccc3)cc2)c1.O=C(O)C(F)(F)F	0%
O=C(Nc1ccc([N+](=O)[O-])cc1)Nc1cc(OCC(F)(F)F)cc(OCC(F)(F)F)c1	71%
CN1CCN(CCCN(Cc2csc(-c3ccc(CNCc4ccccc4)cc3)n2)S(=O)(=O)c2ccccc2Cl)CC1.O=C(O)C(F)(F)F	13%

SMILES	Inhibition
O=C(CCc1c[nH]cn1)Nc1cccc(-c2ccc(-c3nc4ccccc4[nH]3)s2)c1	11%
COc1ccc(C2C(C(=O)OC3CCCCC3)=C(C)NC3=C2C(=O)CCC3)cc1Br (stereo not given)	7%
COc1ccc(CN(C)Cc2ccc(NC(=O)c3cccc4c(=O)c5cccc(C)c5[nH]c34)cc2)cc1OC	7%
CN1CCC(N(Cc2ccc(-c3cnc(NCc4ccccc4)nc3)cc2)S(=O)(=O)c2ccccc2)CC1.O=C(O)C(F)(F)F	48%
O=C(/C=C/c1ccc(Cl)c(Cl)c1)NCCCCCN1CCCC(CNC(=O)Nc2ccc(Oc3ccccc3)cc2)C1 (stereo not given)	26%
C=CCC(C(=O)Nc1ccnc2ccc(OC)cc12)C1CCN(CCCCCCC)CC1 (stereo not given)	20%
Cn1cccc1CCNCc1ccc(-c2cccc(-c3nc4cc(F)ccc4[nH]3)c2)cc1.O=C(O)C(F)(F)F	0%
O=C(NCCCCCN1CCC(c2c[nH]c3ccccc23)CC1)Nc1ccc(Cl)cc1Cl	71%
CC1CN(c2cnn(Cc3ccc(NC(=O)Nc4cccc(C(F)(F)F)c4)cc3)c(=O)c2Cl)CC(C)N1.O=C(O)C(F)(F)F (stereo not given)	0%
Cc1ccc(Nc2ccnc3ccc(C(F)(F)F)cc23)cc1O.O=C(O)C(F)(F)F	23%
O=C(NC1CCN(CCN2CCC(c3ccccc3C(F)(F)F)CC2)CC1)c1ccc(-c2ccc(Cl)cc2)cc1	39%
Cc1cc(N[C@@H](Cc2ccccc2)C(=O)NCCOc2ccccc2)nc(NCCOc2ccccc2)n1.O=C(O)C(F)(F)F	0%
O=C(O)C(F)(F)F.c1cc(CN2CCN(c3ccncc3)CC2)cc(-c2cccc(-c3nc4ccccc4[nH]3)c2)c1	35%
CCNCc1cccc(-c2ccc3ccnc(N)c3c2)c1	17%
O=C(/C=C/c1ccc(Cl)c(Cl)c1)NCCCCCN1CCCC(c2c[nH]c3ccccc23)C1 (stereo not given)	25%
